Data on 21 molecules can be found in PubChem BioAssay (NCI).

The structures appear in SMILES notation. Compounds without any hit were thinned out: in the full panel of roughly 79,000, 15% have a hit. Values without a mark were called inactive. Activity calls are given as the source filed them. No stated cut-off is given here; in the data, active means growth inhibition above about 70%; inactive means the rest.

Test [1] can be described thus: NCI Yeast Anticancer Drug Screen. Data for the rad50 strain (AID 155).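 Further: 0% = growth of vehicle-only cultures of the same strain.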 To be noted: S. cerevisiae rad50 strain growth inhibition; at 50.0 µM; stronger effect = higher value. The gist of the method: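 Genetically altered yeast (DNA repair pathway); compound treatment; growth inhibition vs vehicle ctrl.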
The nature of test [2]: NCI Yeast Anticancer Drug Screen. Data for the mec2-1 strain (AID 157). To be noted: S. cerevisiae mec2-1 strain, at 50.0 µM, stronger effect = higher value. In outline: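 Strain: mec2-1 (DNA repair/cell cycle alteration). Compound exposure, then growth measured; inhibition expressed relative to vehicle.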
Test [3] can be described thus: NCI Yeast Anticancer Drug Screen. Data for the sgs1 mgt1 strain (AID 161).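 Further: 0% = growth of cultures given vehicle only.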 Particulars: S. cerevisiae sgs1 mgt1 strain, at 50.0 µM, stronger effect = higher value. The gist of the method: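 Read-out: growth inhibition vs vehicle controls. Cells: mutant yeast strain deficient in DNA damage repair.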
Test [4] can be described thus: NCI Yeast Anticancer Drug Screen. Data for the cln2 rad14 strain (AID 165).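 Further: 0% = growth equal to vehicle treated cultures.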 To be noted: S. cerevisiae cln2 rad14 strain, at 50.0 µM, stronger effect = higher value. In outline: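 Compounds are applied to the cln2 rad14 yeast strain, and growth is then compared with that of vehicle-treated cultures to give inhibition.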
Test [5] can be described thus: NCI Yeast Anticancer Drug Screen. Data for the bub3 strain (AID 167). Particulars: S. cerevisiae bub3 mutant strain, at 50.0 µM, stronger effect = higher value. In outline: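 Yeast carrying a defined mutation is treated with each compound, and growth is compared with that of vehicle-exposed cells to give inhibition.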
The nature of test [6]: NCI Yeast Anticancer Drug Screen. Data for the mlh1 rad18 strain (AID 175). Particulars: S. cerevisiae mlh1 rad18 strain growth inhibition; at 50.0 µM; stronger effect = higher value. The gist of the method:
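Read-out is yeast growth inhibition, calculated against vehicle-only controls. The compound was applied to a strain engineered with DNA damage repair alterations.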

For the molecule `CCC1(O)CCCCC1`, the growth inhibition in test [1] was -16.4%; in test [2], -23.4%; in test [3], -30.1%; in test [4], -37.9%; in test [5], -18.6%; in test [6], -21.7%.
Take `S=C(c1ccccc1)N1CCCCC1`: the growth inhibition is 8% in test [1]; -1.7% in test [2]; 0.45% in test [3]; -23.4% in test [4]; 16.3% in test [5]; 4.05% in test [6].
As for `Cc1ccccc1N1C(=O)[N+]2(CCCCC2)N=C1[O-]`, the growth inhibition in test [1] was -11.1%; in test [2] it was 2.2%; in test [3], -13.3%; in test [4] it was -42.5%; in test [5], -3.9%; in test [6], -12.6%.
Consider `CCN(CC)CCCO`, for which the growth inhibition in test [1] is 27.8%; in test [2], -12.3%; in test [3], -7.75%; in test [4], -8.8%; in test [5], -4.6%; in test [6], 20.1%.
Consider `COC1(OC)C(c2ccco2)C(C#N)(C#N)C1(OC)OC` (stereo unspecified), for which the growth inhibition in test [1] is -5.65%; in test [2] it was -1.95%; in test [3], -8.05%; in test [4], -38%; in test [5], -4.85%; in test [6], -0.9%.
As to `OCCCC1CCN(CCO)CC1`, the growth inhibition is -22.2% in test [1]; -27.5% in test [2]; -18.8% in test [3]; 1.3% in test [4]; -8.7% in test [5]; -10.3% in test [6].
As to `ClC1CC2CC1C1COCC21` (stereo unspecified), the growth inhibition in test [1] is 8.9%; in test [2] it was -5.35%; in test [3], -3.85%; in test [4] it was -16.2%; in test [5], -12.6%; in test [6] it was -8.9%.
As for `N#Cc1c2c(c(=S)n(-c3ccc(Cl)cc3)c1N)CCCC2`, the growth inhibition in test [1] is -4.4%; in test [2], -3.35%; in test [3] it was -5.8%; in test [4], 1.75%; in test [5], 6.85%; in test [6] it was -7.2%.
For the molecule `Cc1c(C(C)c2[nH]c3ccccc3c2C)[nH]c2ccccc12`, the growth inhibition is 8.1% in test [1]; 0.45% in test [2]; -11.6% in test [3]; 4.45% in test [4]; 17.4% in test [5]; -13.6% in test [6].
With `COc1cccc(-c2cc(=O)c3cc(Cl)cnc3[nH]2)c1`, the growth inhibition in test [1] was 5.35%; in test [2] it was 2.7%; in test [3] it was 4.2%; in test [4], 31.1%; in test [5], 11.8%; in test [6], 5.1%.
On to `COc1ccc(CSC(=S)Nc2cc(C)c(C)cc2Br)cc1`, for which the growth inhibition in test [1] is 96.3% (active); in test [2], 97.5% (active); in test [3], 97.7% (active); in test [4] it was 97.6% (active); in test [5], 96.8% (active); in test [6], 96.8% (active).
Turning to `CC1(C)C2CC3C(CCC4C(=O)OC(=O)C43)C1C2` (stereo unspecified), the growth inhibition in test [1] was -1.2%; in test [2], 10.2%; in test [3] it was -3.8%; in test [4] it was -5.3%; in test [5], -4.3%; in test [6], -2.35%.
Consider `CCCCN1CCSC1=S`, for which the growth inhibition is 99.5% (active) in test [1]; 99.7% (active) in test [2]; 98.2% (active) in test [3]; 98% (active) in test [4]; 99.5% (active) in test [5]; 99.5% (active) in test [6].
As to `COC(=O)C1=CON2C3CC4CC(C3)CC(C4)C12C` (stereo unspecified), the growth inhibition in test [1] is -2%; in test [2], -30.6%; in test [3] it was -8.95%; in test [4], -14.2%; in test [5], -18.4%; in test [6] it was -5.9%.
Regarding `CCOC(=O)c1nc2c([nH]1)c(=O)n(C)c(=O)n2C`, the growth inhibition was 28.8% in test [1]; 10.7% in test [2]; 2.3% in test [3]; 30.1% in test [4]; 9.8% in test [5]; 1.4% in test [6].
For `O=P(O)(O)c1ccc(Oc2ccccc2)cc1`, the growth inhibition in test [1] was -8.6%; in test [2] it was 1.35%; in test [3], -4.1%; in test [4] it was -22.2%; in test [5] it was 5.45%; in test [6], -2.85%.
As for `OC1c2ccccc2-c2ccc(N(Cc3ccccc3)Cc3ccccc3)cc21` (stereo unspecified), the growth inhibition was 6.95% in test [1]; 11.4% in test [2]; 3.75% in test [3]; 30.8% in test [4]; -9% in test [5]; 23.8% in test [6].
`CCNc1nc(C)nc2c1cnn2-c1ccccc1`: the growth inhibition in test [1] is -16.1%; in test [2], -12.6%; in test [3], -6.75%; in test [4] it was -56.5%; in test [5], -4.8%; in test [6], -9.75%.
With `CCOc1ccc(N)c([N+](=O)[O-])c1`, the growth inhibition is 4.65% in test [1]; 21.9% in test [2]; 22.9% in test [3]; -34.4% in test [4]; -7.75% in test [5]; 3.1% in test [6].
As for `Oc1cccnc1I`, the growth inhibition in test [1] was 24.4%; in test [2], 3.1%; in test [3], 18.5%; in test [4] it was 19.5%; in test [5], 18%; in test [6], 10.2%.
With `O=C1NC2=NN=C(c3ccc(Br)cc3)CN2NC12c1ccccc1-c1ccccc12`, the growth inhibition in test [1] was -21.6%; in test [2] it was -15.8%; in test [3], -13.8%; in test [4], 21.6%; in test [5], -14.2%; in test [6] it was 4.2%.
